Test results: PubChem BioAssay (NCI)
This is part of a sample that, as a whole, favours compounds with a hit. Of some 79,000 tested, about 15% had one in any assay. The source made the active and inactive calls. No stated cut-off is given here; in the data, active means growth inhibition above about 70%; inactive means the rest.

Columns and labels:
[1] = NCI Yeast Anticancer Drug Screen. Data for the rad52 strain (AID 147);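 further: 0% = growth of vehicle-treated control cultures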; conditions: S. cerevisiae rad52 mutant growth inhibition, active compounds read high
Procedure, shortened: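 Here a repair-compromised yeast strain receives each compound; its growth is then quantified and normalised to vehicle-only controls.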

[2] = NCI Yeast Anticancer Drug Screen. Data for the wt1 strain (AID 149);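 further: 0% = growth of vehicle-treated wt1 cultures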; conditions: S. cerevisiae wt1 strain (SPY 50644) growth inhibition, active compounds read high
Procedure, shortened: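 Compounds are added to wt1 yeast cultures. Growth is then measured. Inhibition is expressed relative to vehicle-treated controls.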

[3] = NCI Yeast Anticancer Drug Screen. Data for the rad50EPP+ strain (AID 151);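 further: 0% = growth of vehicle-treated control cultures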; conditions: S. cerevisiae rad50 mutant strain, active compounds read high
Procedure, shortened: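 Read-out is yeast growth inhibition relative to vehicle; cells used were the rad50EPP+ strain.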

[4] = NCI Yeast Anticancer Drug Screen. Data for the mgt1 strain (AID 153); conditions: S. cerevisiae mgt1 mutant growth inhibition, active compounds read high
Procedure, shortened: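 Measured: inhibition of mgt1 yeast growth by compound, normalized to vehicle-treated cultures.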

[5] = NCI Yeast Anticancer Drug Screen. Data for the rad50 strain (AID 155);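 further: 0% = growth of vehicle-only cultures of the same strain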; conditions: S. cerevisiae rad50 strain growth inhibition, active compounds read high
Procedure, shortened: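 Inhibition values express reduced yeast growth in compound-treated cultures relative to vehicle-treated controls.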

[6] = NCI Yeast Anticancer Drug Screen. Data for the mec2-1 strain (AID 157); conditions: S. cerevisiae mec2-1 strain, active compounds read high
Procedure, shortened: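 Using mec2-1 yeast: add compound, measure growth, express inhibition versus vehicle-treated cultures.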

[7] = NCI Yeast Anticancer Drug Screen. Data for the rad14 strain (AID 159);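 further: 0% = growth of vehicle-treated control cultures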; conditions: S. cerevisiae rad14 strain growth inhibition, active compounds read high
Procedure, shortened: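 A mutant yeast strain defective in DNA damage repair is treated with compound; inhibition of its growth is scored against untreated, vehicle-exposed cultures.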

[8] = NCI Yeast Anticancer Drug Screen. Data for the sgs1 mgt1 strain (AID 161);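 further: 0% = growth of cultures given vehicle only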; conditions: S. cerevisiae sgs1 mgt1 strain, active compounds read high
Procedure, shortened: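 Compounds are added to genetically altered yeast, and growth is compared with cultures given vehicle alone to give percent inhibition.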

[9] = NCI Yeast Anticancer Drug Screen. Data for the CLN2oe strain (AID 163);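 further: 0% = growth of vehicle-only control cultures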; conditions: S. cerevisiae CLN2oe strain, active compounds read high
Procedure, shortened: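 Whole-cell yeast growth assay. A strain engineered for altered cell-cycle control received compound, and inhibition relative to vehicle-treated cultures was recorded.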

[10] = NCI Yeast Anticancer Drug Screen. Data for the bub3 strain (AID 167); conditions: S. cerevisiae bub3 mutant strain, active compounds read high
Procedure, shortened: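 Steps: expose the mutant yeast strain to compound; grow alongside vehicle-treated cultures; measure growth; express inhibition against the vehicle cultures.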

[11] = NCI Yeast Anticancer Drug Screen. Data for the wt2 strain (AID 169);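 further: 0% = growth of vehicle-treated yeast cultures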; conditions: S. cerevisiae wt2 strain growth inhibition, active compounds read high
Procedure, shortened: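 Treated yeast vs. vehicle-treated yeast: growth inhibition determined.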

[12] = NCI Yeast Anticancer Drug Screen. Data for the mlh1 strain (AID 171);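 further: 0% = growth of vehicle-treated control cultures of the same strain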; conditions: S. cerevisiae mlh1 strain growth inhibition, active compounds read high
Procedure, shortened: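 A yeast strain with a defined genetic lesion serves as the test organism. Cultures receive compound or vehicle, and growth is measured.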

[13] = NCI Yeast Anticancer Drug Screen. Data for the sgs1 strain (AID 173);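 further: 0% = growth of vehicle-only control cultures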; conditions: S. cerevisiae sgs1 mutant, active compounds read high
Procedure, shortened: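 A genetically defined yeast mutant is incubated with the test compound, and its growth is compared to that of the same strain given vehicle.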

[14] = NCI Yeast Anticancer Drug Screen. Data for the mlh1 rad18 strain (AID 175); conditions: S. cerevisiae mlh1 rad18 strain growth inhibition, active compounds read high
Procedure, shortened: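 Steps: expose repair-defective yeast to compound; measure growth; express inhibition against vehicle-treated controls.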

[15] = NCI Yeast Anticancer Drug Screen. Data for the rad18 strain (AID 177); conditions: S. cerevisiae rad18 mutant growth inhibition, active compounds read high
Procedure, shortened: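 Measured value is growth inhibition of a yeast strain bearing a DNA repair alteration, referenced to vehicle-treated cells.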

[16] = at 5.0 µM (retest, dose inferred, filed as 0.5)
[17] = at 50.0 µM (retest, dose inferred, filed as 5.0)

Measured: growth inhibition

Cc1cc(C)c(NC(=S)NC(=O)c2ccccc2)cc1C
inactive: [1]; at 1.2 µM -33% | [1]; at 3.7 µM -58% | [1]; at 11.0 µM -54% | [1]; at 33.0 µM -41% | [1]; at 100.0 µM -44% | [2]; at 1.2 µM -46% | [2]; at 3.7 µM -29% | [2]; at 11.0 µM -39% | [2]; at 33.0 µM -17% | [2]; at 100.0 µM -14% | [3]; at 1.2 µM -44% | [3]; at 3.7 µM -41% | [3]; at 11.0 µM -25% | [3]; at 33.0 µM -18% | [3]; at 100.0 µM -5% | [4]; at 1.2 µM -57% | [4]; at 3.7 µM -54% | [4]; at 11.0 µM -25% | [4]; at 33.0 µM 26% | [4]; at 100.0 µM 37% | [5]; at 1.2 µM -50% | [5]; at 3.7 µM -52% | [5]; [16] -13% | [5]; at 11.0 µM -52% | [5]; at 33.0 µM -39% | [5]; [17] -4% | [5]; at 50.0 µM 18.4% | [5]; at 100.0 µM -21% | [6]; at 1.2 µM -41% | [6]; at 3.7 µM -61% | [6]; [16] -16% | [6]; at 11.0 µM -49% | [6]; at 33.0 µM -46% | [6]; [17] 4% | [6]; at 50.0 µM -0.25% | [6]; at 100.0 µM -11% | [7]; at 1.2 µM -40% | [7]; at 3.7 µM -48% | [7]; at 11.0 µM -40% | [7]; at 33.0 µM -16% | [7]; at 100.0 µM -9% | [8]; [16] -7% | [8]; [17] 41% | [8]; at 50.0 µM 25.3% | [9]; at 1.2 µM -63% | [9]; at 3.7 µM -78% | [9]; at 11.0 µM -58% | [9]; at 33.0 µM -64% | [9]; at 100.0 µM -57% | [10]; at 1.2 µM -21% | [10]; at 3.7 µM -17% | [10]; [16] 8% | [10]; at 11.0 µM 38% | [10]; at 33.0 µM 65% | [10]; at 50.0 µM 49.6% | [10]; at 100.0 µM 62% | [11]; at 1.2 µM -43% | [11]; at 3.7 µM -49% | [11]; at 11.0 µM -43% | [11]; at 33.0 µM -4% | [11]; at 100.0 µM 22% | [12]; at 1.2 µM -34% | [12]; at 3.7 µM -20% | [12]; at 11.0 µM -7% | [12]; at 33.0 µM 34% | [12]; at 100.0 µM 32% | [13]; at 1.2 µM -62% | [13]; at 3.7 µM -54% | [13]; at 11.0 µM -45% | [13]; at 33.0 µM -3% | [13]; at 100.0 µM -1% | [14]; [16] -37% | [14]; [17] -12% | [14]; at 50.0 µM 8.65% | [15]; at 1.2 µM -75% | [15]; at 3.7 µM -62% | [15]; at 11.0 µM -73% | [15]; at 33.0 µM -41% | [15]; at 100.0 µM -46%
active: [10]; [17] 79%
